Assay results published in the supplement of paper PMC8007513.
Structures can show the parent of a compound that is named as a salt. ± gives the standard error. The whole screen tested about 1,300 compounds, of which about 75 (6%) showed an effect of 50% or more. Only a selection was taken, and strong results are over-represented in it overall.

System: Trichoderma virens ATCC 9645
Assay: growth yield (OD600) relative to untreated control; higher = less growth inhibition
Conditions: compound concentration: 100 uM
Procedure, shortened: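 For each 96-well plate, 100 μl aliquots were prepared with Trichoderma virens ATCC 9645 spores suspended at 15,000 spores ml^−1 in potato dextrose broth. The spores had been harvested from potato dextrose agar plates after 7 days. Library compounds were present at 100 μM final, some wells also receiving a biocide at 200 ng ml^−1, and plates were grown at 30 °C with OD600 read on a BioTek EL800 at 40 h and 72 h. Reported growth, relative to the control lacking both agents, is the mean of duplicate screens.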

Row | Structure (SMILES) | growth yield (40 h) [%] | growth yield (72 h) [%]
1 | CCCOc1ccccc1-c1nc2[nH]nnc2c(=O)[nH]1 [Zaprinast] | 99.1 | 106 ± 1.1
2 | Cc1cc(C)nc(NS(=O)(=O)c2ccc(N)cc2)n1 [Sulfamethazine sodium salt] | 106 ± 4.5 | 101 ± 2.2
3 | CCC1(c2ccccc2)NC(=O)N(C)C1=O (stereo not drawn) [Mephenytoin] | 110 ± 4.9 | 102 ± 4.5
4 | C[N+]1(C)CCC(OC(=O)C(O)(c2ccccc2)C2CCCC2)C1 (stereo not drawn) [Glycopyrrolate] | 96.26 ± 0.95 | 90.72 ± 0.73
5 | Clc1ccc(C(Cn2ccnc2)OCc2csc3c(Cl)cccc23)c(Cl)c1 (stereo not drawn) [Sertaconazole nitrate] | 3.81 | 2.73
6 | Nc1nc(NC2CC2)c2ncn([C@H]3C=C[C@@H](CO)C3)c2n1 [Abacavir Sulfate] | 97.2 ± 2.5 | 98.48 ± 0.1
7 | Cc1cc(C(C)(C)CC(C)(C)C)ccc1OCCOCC[N+](C)(C)Cc1ccccc1 [Methyl benzethonium chloride] | 1.43 ± 0.79 | 0.944 ± 0.52
8 | Nc1ccccc1S(N)(=O)=O [2-Aminobenzenesulfonamide] | 93.7 ± 1.6 | 94.39 ± 0.63
9 | NC(Cc1cc(I)c(Oc2cc(I)c(O)c(I)c2)c(I)c1)C(=O)O (stereo not drawn) [Thyroxine (L)] | 98 ± 2.1 | 94.5 ± 3.9
10 | O=C1c2c(O)cccc2Cc2cccc(O)c21 [Anthralin] | 96.7 ± 3.6 | 89.5 ± 2.8
11 | O=C(NCC(O)CO)c1c(I)c(C(=O)NCC(O)CO)c(I)c(N(CCO)C(=O)CO)c1I (stereo not drawn) [Ioversol] | 101 ± 5.4 | 98.1 ± 2.8
12 | CCCc1nc(C(C)(C)O)c(C(=O)O)n1Cc1ccc(-c2ccccc2-c2nnn[nH]2)cc1 [Olmesartan] | 100 ± 3.2 | 99.8 ± 2.9
13 | CCCCNc1ccc(C(=O)OCCOCCOCCOCCOCCOCCOCCOCCOCCOC)cc1 [Benzonatate] | 92.1 ± 2.5 | 89.1 ± 2.1
14 | CCN(Cc1ccncc1)C(=O)C(CO)c1ccccc1 (stereo not drawn) [Tropicamide] | 99.6 ± 1.8 | 102 ± 1.1
15 | Nc1nc(=O)c2c([nH]1)NC[C@@H](CNc1ccc(C(=O)N[C@@H](CCC(=O)O)C(=O)O)cc1)N2C=O [Folinic acid calcium salt] | 99.8 ± 2.5 | 92 ± 4.1
16 | CCCCCCCN(CC)CCCC(O)c1ccc(NS(C)(=O)=O)cc1 (stereo not drawn) [Ibutilide fumarate] | 100 ± 2.9 | 101 ± 2.5
17 | CCN(CC)CCOC(=O)C1(c2ccc([N+](=O)[O-])cc2)CCCC1 [Nitrocaramiphen hydrochloride] | 101 | 103.3 ± 0.52

Row | Structure (SMILES) | growth yield (40 h) [%] | growth yield (72 h) [%]
18 | C=C1C[C@H]2[C@@H]3C=C(C)C4=CC(=O)CC[C@]4(C)[C@H]3CC[C@]2(C)[C@@]1(OC(C)=O)C(C)=O [Melengestrol acetate] | 96.6 ± 1.6 | 94.5 ± 2.4
19 | CC[C@H](C)C(=O)O[C@H]1C[C@@H](C)C=C2C=C[C@H](C)[C@H](CC[C@@H]3C[C@@H](O)CC(=O)O3)[C@H]21 [Lovastatin] | 94.8 ± 5.2 | 94.5 ± 3.2
20 | CN(C)CCCN1c2ccccc2Sc2ccc(Cl)cc21 [Chlorpromazine hydrochloride] | 68.8 ± 2.1 | 86.52 ± 0.32
21 | OCCN1CCN(CCCN2c3ccccc3Sc3ccc(Cl)cc32)CC1 [Perphenazine] | 59.1 ± 5.1 | 113 ± 14
22 | NS(=O)(=O)c1cc(C2(O)NC(=O)c3ccccc32)ccc1Cl (stereo not drawn) [Chlorthalidone] | 102 ± 3.6 | 105 ± 3.7
23 | CCCCC(CC)CN1CN(CC(CC)CCCC)CC(C)(N)C1 (stereo not drawn) [Hexetidine] | 105 ± 3.2 | 118 ± 6.3
24 | OCCN1CCN(CCCN2c3ccccc3C=Cc3ccccc32)CC1 [Opipramol dihydrochloride] | 91.3 ± 1.1 | 98.1 ± 1.4
25 | Nc1nc2n[nH]nc2c(=O)[nH]1 [Azaguanine-8] | 3.49 ± 0.95 | 2.62 ± 0.1
26 | CCN(CC)CCOC(=O)C(c1ccccc1)c1ccccc1 [Adiphenine hydrochloride] | 98.8 ± 7.6 | 96.9 ± 5.5
27 | CCCCC(C)(O)C/C=C/[C@H]1[C@H](O)CC(=O)[C@@H]1CCCCCCC(=O)OC (mixture of isomers) [Misoprostol] | 105 ± 1.3 | 109 ± 4.1
28 | CN1CC2c3ccccc3Oc3ccc(Cl)cc3C2C1 (stereo not drawn) [Asenapine maleate] | 100 ± 1.3 | 106 ± 1.3
29 | CCCCOc1cc(C(=O)NCCN(CC)CC)c2ccccc2n1 [Dibucaine] | 101.02 ± 1e-14 | 98.37 ± 0.21
30 | Cc1cc(C2CCCCC2)n(O)c(=O)c1 [Ciclopirox ethanolamine] | 1.27 ± 1.3 | 1.15 ± 1.1
31 | C=CCOC(Cn1ccnc1)c1ccc(Cl)cc1Cl (stereo not drawn) [Enilconazole] | 3.49 | 3.04 ± 0.32
32 | C[C@@H](O)[C@H]1C(=O)N2C(C(=O)O)=C(SCCNC=N)C[C@H]12 [Imipenem] | 103 ± 2.2 | 104 ± 2.2
33 | O=C(O)Cc1cc(I)c(Oc2ccc(O)c(I)c2)c(I)c1 [Tiratricol, 3,3',5-triiodothyroacetic acid] | 28.9 ± 16 | 46.6 ± 17
34 | COCCOC(=O)C1=C(C)NC(C)=C(C(=O)OC(C)C)C1c1cccc([N+](=O)[O-])c1 (stereo not drawn) [Nimodipine] | 95.3 ± 7.3 | 97.7 ± 9
